Bioassay records from PubChem BioAssay.
Compounds with a hit are over-represented: about 12% of the library has one in this group of screens.
BAZ2B inh: inhibitors of human BAZ2B bromodomain | Q9UIF8 | AlphaScreen BAZ2B-H3K14Ac peptide displacement | Potency, µM (top dose mostly 114 µM), without a hit: top-dose activity change, negative = inhibition, usual class: inhibitors | actives 4.4% (n = 360,000) | AID 504333; note: % is set by controls: 0 for no effect and ±100 for the full control effect; nearly all actives have a fitted effect of over 60% in size
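In this displacement format the biotinylated H3(5-23) peptide acetylated at Lys14 serves as ligand at 50 nM, with BAZ2B at 50 nM in PBS pH 7.4 containing 0.01% Tween-20. Donor and acceptor beads are 10 ug/mL final.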
G9a block: inhibitors of human histone lysine methyltransferase G9a; G9a H3K9 monomethylation, AlphaScreen, 2 h; Potency, µM (series often up to 102 µM), for inactives: top-dose activity, negative = inhibition, hits mostly inhibitors; actives 8.8% (n = 350,000); note: % is set by controls: 0 for no effect and ±100 for the full control effect; nearly all actives have a fitted effect of over 75% in size
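AlphaScreen detection with an anti-monomethyl H3K9 antibody quantified product after a 2 h room-temperature reaction containing 500 nM biotinylated H3K9 peptide, 20 µM SAM and 20 nM enzyme, which had been preincubated 15 min with compound.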
Sfp PPTase inh: inhibitors of Bacillus subtilis Sfp phosphopantetheinyl transferase; AID 1490; Potency, µM, for inactives: largest response in the series, negative = inhibition, most hits filed as inhibitors; actives 3.5% (n = 310,000); Biochemical Sfp PPTase activity, qHTS;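 note: the enzyme is Sfp with the accession as filed and its product quenches rhodamine fluorescence; 0% = enzyme reaction without inhibitor and -100% = no enzyme wells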
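With Hepes-Na pH 7.6 buffer containing 10 mM MgCl2, Sfp (15 nM) modified BHQ-2-YbbR (12.5 uM) using rhodamine-CoA (5 uM). Two reads 30 minutes apart at 525/598 nm yielded each well's rate.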
L3MBTL1 inh: blocks human L3MBTL1; Q9Y468; AlphaScreen L3MBTL1–H3K9me1 peptide binding; Potency, µM (top dose mostly 57.1 µM), for the others: at the highest dose activity, negative = inhibition, most hits filed as inhibitors; actives 0.66% (n = 230,000); note: % is set by controls: 0 for no effect and ±100 for the full control effect; nearly all actives have a fitted effect of over 60% in size
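Displacement of a biotinylated histone H3(1-15) peptide monomethylated at Lys9 (75 nM) from L3MBTL1 (50 nM) was measured by AlphaScreen after a 30 min room-temperature compound incubation; cefsulodin titration served as intraplate control.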
JMJD2A Tudor: blocks the human JMJD2A Tudor domain; Potency, µM (highest dose often 114 µM), for inactives: at the highest dose activity change, negative = inhibition, most hits filed as inhibitors; AlphaScreen JMJD2A-Tudor / H3K4me3 peptide binding; actives 4.4% (n = 390,000); O75164; note: % is set by controls: 0 for no effect and ±100 for the full control effect; nearly all actives have a fitted effect of over 50% in size
Target sequence (O75164 whole entry, looked up, the tested form may be a part): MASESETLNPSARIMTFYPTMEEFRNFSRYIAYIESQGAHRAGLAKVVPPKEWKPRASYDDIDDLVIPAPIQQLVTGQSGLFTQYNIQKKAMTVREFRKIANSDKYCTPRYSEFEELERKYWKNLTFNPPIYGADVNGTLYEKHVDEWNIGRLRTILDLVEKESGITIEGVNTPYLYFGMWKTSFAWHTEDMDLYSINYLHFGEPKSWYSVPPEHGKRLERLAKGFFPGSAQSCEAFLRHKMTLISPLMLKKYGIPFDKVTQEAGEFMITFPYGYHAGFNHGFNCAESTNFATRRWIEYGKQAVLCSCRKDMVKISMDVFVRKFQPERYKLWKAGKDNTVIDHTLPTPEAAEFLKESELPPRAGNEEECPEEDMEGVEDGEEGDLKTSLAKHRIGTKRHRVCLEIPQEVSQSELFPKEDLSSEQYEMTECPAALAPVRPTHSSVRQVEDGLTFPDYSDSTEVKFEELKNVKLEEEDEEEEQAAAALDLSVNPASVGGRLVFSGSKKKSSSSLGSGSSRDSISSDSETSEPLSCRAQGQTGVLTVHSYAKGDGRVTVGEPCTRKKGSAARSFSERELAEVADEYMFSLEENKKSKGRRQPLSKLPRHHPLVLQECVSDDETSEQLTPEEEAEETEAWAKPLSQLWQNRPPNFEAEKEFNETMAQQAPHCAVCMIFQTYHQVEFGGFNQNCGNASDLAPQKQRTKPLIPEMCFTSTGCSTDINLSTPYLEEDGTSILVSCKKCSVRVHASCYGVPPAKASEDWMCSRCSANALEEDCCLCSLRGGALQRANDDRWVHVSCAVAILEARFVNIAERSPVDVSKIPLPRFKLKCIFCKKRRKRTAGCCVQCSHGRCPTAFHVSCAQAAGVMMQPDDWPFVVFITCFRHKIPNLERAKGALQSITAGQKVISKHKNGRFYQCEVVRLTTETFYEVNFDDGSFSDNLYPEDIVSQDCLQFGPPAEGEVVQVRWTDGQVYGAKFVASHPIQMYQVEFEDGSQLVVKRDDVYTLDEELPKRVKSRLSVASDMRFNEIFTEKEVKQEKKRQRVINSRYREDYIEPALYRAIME
HP1b chromo inh: inhibitors of HP1-beta chromodomain binding to methylated histone tails; Potency, µM (doses to about 114 µM), for the others: top-dose activity change, negative = inhibition, most hits filed as inhibitors; P83916; AlphaScreen HP1-beta / biotin-H3K9me3 peptide binding; actives 0.56% (n = 390,000); note: nearly all actives have a fitted effect of over 70% in size
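Compound inhibition of the preformed complex between 50 nM HP1-beta and 50 nM biotinylated H3K9me3 peptide was read by AlphaScreen. Buffer was PBS pH 7.4 with 0.01% Tween-20. Incubations ran 30 min at room temperature, with 10 ug/mL donor/acceptor beads.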
* marks the source's active call; other numbers are inactive results; [ ] = remark or other dose. Calls come from the whole dose curve; as a rule, active = well fitted curve in the direction sought with a large enough effect; inconclusive = small, poorly fitted or top-dose-only effect, or another doubt; inactive = no such curve, though single readings can be large; an effect the other way counts as inactive or inconclusive. Potency is the fitted concentration of half-maximal effect.

`CCOC(=O)C1CCN(c2c(C(=O)c3ccccc3)cnc3ccc(Cl)cc23)CC1` gave BAZ2B inh -38.4%, G9a block inconclusive, Sfp PPTase inh 7.0%, JMJD2A Tudor -31.0% and HP1b chromo inh 27.8%.
O=C1/C(=C/c2ccccc2F)SC(=S)N1CC(=O)N1CCCCC1c1cccnc1 (stereo unspecified) was read as BAZ2B inh inconclusive, G9a block 5.01µM*, Sfp PPTase inh -19.6%, JMJD2A Tudor 19.5% and HP1b chromo inh 42.9%.
For CC(C)(C)C(=O)CN1CCN(C2c3ccccc3-c3ccccc32)CC1 the results were BAZ2B inh -5.1%, G9a block 50.1µM*, Sfp PPTase inh -10.0%, JMJD2A Tudor -7.1% and HP1b chromo inh 22.8%.
`CCCCN(CC)CCCNC(=S)Nc1ccc2nc(N3CCN(CC)CC3)cc(C)c2c1` gave BAZ2B inh -20.0%, G9a block 50.1µM*, Sfp PPTase inh 6.5%, JMJD2A Tudor -26.4% and HP1b chromo inh -10.7%.
`CC(C)(C)NC(=O)/C(=C\c1ccco1)NC(=O)c1cccs1` gave BAZ2B inh 12.2%, G9a block 0.2%[59 µM], Sfp PPTase inh -7.6%, L3MBTL1 inh 1.4%, JMJD2A Tudor -15.2% and HP1b chromo inh 16.9%.
CCOC(CNC(=O)c1ccc(N2CCc3ccccc32)c([N+](=O)[O-])c1)OCC was read as BAZ2B inh 39.8µM*, G9a block 11.2µM*, Sfp PPTase inh 3.3%, L3MBTL1 inh inconclusive, JMJD2A Tudor 56.2µM* and HP1b chromo inh 28.2µM*.
`CC(=O)NS(=O)(=O)c1ccc(NC(=O)c2ccccn2)cc1` gave BAZ2B inh 50.1µM*, G9a block 50.1µM*, Sfp PPTase inh -18.0%, L3MBTL1 inh -8.4%, JMJD2A Tudor inconclusive and HP1b chromo inh 28.8%.
`O=c1[nH]c(S)nc2sc3c(c12)CCCC3` gave BAZ2B inh inconclusive, G9a block 1µM*, Sfp PPTase inh 44.7µM*, L3MBTL1 inh -7.6%, JMJD2A Tudor 25.1µM* and HP1b chromo inh 0.5%.
`Cc1ccc2nc(NC(=O)COC(=O)c3ccc(Br)o3)sc2c1` gave BAZ2B inh 42.7%, G9a block inconclusive, Sfp PPTase inh 25.1µM*, L3MBTL1 inh -39.8%, JMJD2A Tudor 44.7µM* and HP1b chromo inh 9.9%.
Cc1nc(Nc2ccc(Cl)cc2)c2nnn(Cc3ccccc3)c2n1 was read as BAZ2B inh 2.0%, G9a block -4.4%, Sfp PPTase inh 20.8%, L3MBTL1 inh -0.8%, JMJD2A Tudor 17.8µM* and HP1b chromo inh -5.7%.
For O=c1[nH]c(CN2CCN(c3ccccc3O)CC2)nc2ccccc12 the results were BAZ2B inh -8.2%, G9a block inconclusive, Sfp PPTase inh -6.8%, L3MBTL1 inh -4.4%, JMJD2A Tudor 8.91µM* and HP1b chromo inh 9.4%.
Screening Cc1nc(NC(=S)NC(=O)c2cccs2)sc1C(=O)N(C)C returned BAZ2B inh -17.5%, G9a block inconclusive, Sfp PPTase inh 50.1µM*, JMJD2A Tudor -35.1% and HP1b chromo inh 17.9%.
CCCCN(C(=O)c1cccc(S(=O)(=O)N2CCN(C)CC2)c1)c1c(N)n(CCC)c(=O)[nH]c1=O was read as BAZ2B inh 4.5%, G9a block -28.8%, L3MBTL1 inh -6.3%, JMJD2A Tudor -5.5% and HP1b chromo inh 24.8%.
Cn1c(=O)c(Nc2ccc(Cl)cc2)c2c3c(cccc31)C(=O)c1ccccc1-2 was read as BAZ2B inh inconclusive, G9a block 22.4µM*, Sfp PPTase inh -14.5%, JMJD2A Tudor -27.8%[11.4 µM] and HP1b chromo inh inconclusive.
CCN(CC)S(=O)(=O)c1cccc(NC(=O)CN(C)C2CCCCC2)c1 was read as BAZ2B inh -13.6%, G9a block 3.2%, Sfp PPTase inh 15.1%, L3MBTL1 inh 0.3%, JMJD2A Tudor -23.4% and HP1b chromo inh 21.1%.
